# In the library only some 12% were active in any assay of this set; here they are far more common.
# BAZ2B block: BAZ2B (human) inhibition. AID 504333. 4.4% of 360,000 active. Potency, µM (doses to about 114 µM), most hits filed as inhibitors. Q9UIF8. AlphaScreen BAZ2B-H3K14Ac peptide displacement; note: nearly all actives have a fitted effect of over 60% in size
#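 BAZ2B (50 nM) with biotin-H3(5-23)K14Ac peptide (50 nM) in PBS pH 7.4, 0.01% Tween-20, preformed 30 min, then compound 30 min at room temperature; top concentration 110uM. AlphaScreen streptavidin donor/nickel chelate acceptor beads (10 ug/mL final), 20 min dark, signal read.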
# HP1b chromo inh: blocks HP1-beta chromodomain binding to methylated histone tails; P83916; AlphaScreen HP1-beta / biotin-H3K9me3 peptide binding; Potency, µM (doses to about 114 µM), actives largely listed as inhibitors; 0.56% of 390,000 active; AID 540317; note: nearly all actives have a fitted effect of over 70% in size
#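 AlphaScreen: HP1-beta (50 nM) preformed 30 min with biotin-H3(1-18)K9me3 peptide (50 nM) in PBS pH 7.4, 0.01% Tween-20. Compound added for 30 min at RT, then streptavidin donor/nickel chelate acceptor beads (10 ug/mL) for 30 min.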
# JMJD2A Tudor inh: inhibitors of human JMJD2A Tudor domain; O75164; AlphaScreen JMJD2A-Tudor / H3K4me3 peptide binding; Potency, µM (doses to about 114 µM), usual class: inhibitors; 4.4% of 390,000 active; note: nearly all actives have a fitted effect of over 50% in size
# Target sequence (O75164 whole entry, looked up, the tested form may be a part): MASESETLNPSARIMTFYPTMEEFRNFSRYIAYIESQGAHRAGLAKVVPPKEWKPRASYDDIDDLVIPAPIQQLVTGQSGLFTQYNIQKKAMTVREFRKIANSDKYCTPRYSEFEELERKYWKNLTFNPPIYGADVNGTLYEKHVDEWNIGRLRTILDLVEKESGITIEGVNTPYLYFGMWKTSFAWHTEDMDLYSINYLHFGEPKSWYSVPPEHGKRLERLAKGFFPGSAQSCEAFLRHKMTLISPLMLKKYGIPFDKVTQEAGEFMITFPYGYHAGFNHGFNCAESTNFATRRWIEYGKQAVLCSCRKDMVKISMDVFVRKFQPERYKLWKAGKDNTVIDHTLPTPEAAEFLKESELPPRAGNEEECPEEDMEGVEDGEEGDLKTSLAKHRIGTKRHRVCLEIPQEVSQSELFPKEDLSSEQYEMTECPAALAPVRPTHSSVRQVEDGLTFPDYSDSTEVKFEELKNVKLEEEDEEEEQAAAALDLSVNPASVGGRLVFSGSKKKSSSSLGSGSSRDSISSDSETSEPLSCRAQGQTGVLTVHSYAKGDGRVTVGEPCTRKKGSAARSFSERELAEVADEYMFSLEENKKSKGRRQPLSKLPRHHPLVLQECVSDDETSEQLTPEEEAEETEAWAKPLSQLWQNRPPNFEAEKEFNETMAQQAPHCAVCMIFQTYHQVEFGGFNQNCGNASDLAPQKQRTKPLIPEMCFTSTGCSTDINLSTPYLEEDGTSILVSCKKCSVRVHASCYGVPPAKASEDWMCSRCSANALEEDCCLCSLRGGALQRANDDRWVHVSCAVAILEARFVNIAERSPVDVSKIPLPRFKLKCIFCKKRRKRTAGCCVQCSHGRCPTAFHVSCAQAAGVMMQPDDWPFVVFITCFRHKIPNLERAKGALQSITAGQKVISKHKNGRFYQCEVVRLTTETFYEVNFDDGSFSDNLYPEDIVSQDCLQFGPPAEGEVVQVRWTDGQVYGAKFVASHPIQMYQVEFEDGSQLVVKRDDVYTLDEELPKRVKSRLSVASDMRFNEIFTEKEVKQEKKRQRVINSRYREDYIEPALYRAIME
# PLK1 PBD block: PLK1 (human) polo-box domain binding inhibition. AID 720504. Potency, µM, most hits filed as inhibitors. 2.8% of 360,000 active. P53350. Plk1 PBD binding of FITC phosphopeptide, fluorescence polarization; note: series mostly up to about 57 µM; nearly all actives have a fitted effect of over 65% in size
# Sfp PPTase inh: blocks B. subtilis Sfp PPTase activity; 3.5% of 310,000 active; Q9F4F7; Biochemical Sfp PPTase activity, qHTS; Potency, µM, actives largely listed as inhibitors;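 note: the enzyme is Sfp with the accession as filed and its product quenches rhodamine fluorescence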
#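 Fluorescence-quenching assay with 15 nM Sfp, 5 uM rhodamine-CoA and 12.5 uM BHQ-2-labelled ybbR peptide in pH 7.6 Hepes/MgCl2 buffer. Enzyme was pre-incubated with compound for 15 min at room temperature. Rate was taken from the 30-min fluorescence change (525/598 nm).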
# G9a block: G9a (human) methyltransferase inhibition. 8.8% of 350,000 active. G9a H3K9 monomethylation, AlphaScreen, 2 h. AID 504332. Potency, µM (doses to about 102 µM), most hits filed as inhibitors; note: nearly all actives have a fitted effect of over 75% in size
#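 Readings reflect AlphaScreen signal from monomethyl-H3K9 antibody detection. HMT at 20 nM; substrate b-H3K9 500 nM; cofactor SAM 20 uM; 2 h RT reaction; compounds tested as titrations in qHTS with 15 min preincubation.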
# A number is an active result; – = inactive; ? = inconclusive; · = not tested or not shown; ! = a repeat was not active; [ ] = remark or other dose. Calls come from the whole dose curve; as a rule, active = well fitted curve in the direction sought with a large enough effect; inconclusive = small, poorly fitted or top-dose-only effect, or another doubt; inactive = no such curve, though single readings can be large; an effect the other way counts as inactive or inconclusive.
SMILES,BAZ2B block,HP1b chromo inh,JMJD2A Tudor inh,PLK1 PBD block,Sfp PPTase inh,G9a block
Cc1cccc(NC(=O)CCc2ccc(N3C(N)=NC(N)=NC3(C)C)cc2)c1,·,·,·,–,·,·
Cc1ccc(N=CC2=C(O)CC(c3ccco3)CC2=O)cc1 (stereo not given),–,–,–,–,–,·
O=C(CCc1c[nH]c2ccccc12)N1CCCCCCC1,?,–,–,–,–,–
C[C@H]([C@@H](N)C(=O)N[C@@H](C(=O)O)[C@@H]1O[C@H](n2ccc(=O)[nH]c2=O)[C@@H](O)[C@H]1O)[C@@H](O)c1ccc(O)cn1,?,–,–,–,56µM,3.2µM
O=C1C(CN2CCCC2)CCCC1CN1CCCC1 (stereo not given),·,–,–,–,·,·
C/C(=N\NC(=O)c1cc([N+](=O)[O-])cc([N+](=O)[O-])c1)c1ccco1,–,–,–,–,35µM,·
O=C(NN=Cc1cc(Cl)ccc1[N+](=O)[O-])c1cccc2ccccc12,·,–,–,–,·,·
COc1ccc(-c2cnnc(N/N=C/c3ccc(C)o3)n2)cc1,–,–,14.1µM,5.97µM,–,–
Cc1ccc(S(=O)(=O)N2[C@@H](c3ccc(Cl)cc3)C(C(=O)O)=C[C@H]2CC2CCCC2)cc1,·,–,–,19µM,·,·
Cc1cccc(NC(=O)c2ccc(C(=O)c3ccccc3)cc2)n1,–,–,–,–,·,7.9µM
CC(NC(=O)[C@@H](C)NC(=O)[C@@H]1Cc2ccccc2CN1C(=O)OC(C)(C)C)c1ccccc1 (stereo not given in full),–,–,–,–,–,–
Cc1ccc(CSCC(=O)N(CCC(C)C)c2c(N)n(Cc3ccccc3)c(=O)[nH]c2=O)cc1,–,–,–,–,·,–[0.501 µM]
Cc1cc(=O)oc2cc(NC(=O)c3cc([N+](=O)[O-])ccc3N3CCOCC3)ccc12,–,–,–,–,–,40µM
Cc1ccccc1CCNC(=O)C1CCN(S(=O)(=O)c2ccc3c(ccn3C)c2)CC1,–,–,–,·,·,–
CCN(CC(=O)Nc1c(F)cccc1F)C(=O)c1cc(-c2cccs2)nn1-c1ccccc1,–,–,–,–,·,–
Cc1cc(C(=O)N/N=C/C=C/c2ccccc2)n[nH]1,–,–,–,–,–,–
O=C(O)/C=C/c1cnc2ccccc2c1,–,–,–,–,–,50µM
Nc1c(C(=O)c2ccccc2)sc2nsc(SCCN3CCOCC3)c12,–,–,–,–,50µM,·
Cn1cnnc1SCc1ccc(-c2ccc(Br)cc2)o1,–,–,–,–,44.7µM,?
CCCCc1ccc(NC(=O)Cn2c(=O)c(N3CCCCC3)c(N)n(C)c2=O)cc1,·,–,–,–,·,·
O=C1CN(C(=O)c2ccc(S(=O)(=O)N3CCCC3)cc2)C(c2ccccc2)c2cc(Cl)ccc2N1 (stereo not given),–,–,–,·,·,–
CC(CN1CCCCC1)OC(=O)c1ccco1 (stereo not given),–,–,–,–,–,–
CCOC(=O)C(C)(C)Oc1cccc2c1S(=O)(=O)c1ccccc1-2,·,–,–,–,·,·
O=C(OCc1ccccc1)c1ccc2c(c1)-c1ccccc1C2=O,–,–,–,–,–,5µM
Cc1ccc(Cl)cc1N1CCN(Cc2nnc(-c3ccc4c(c3)OCO4)o2)CC1,–,–,–,·,·,–
SMILES,BAZ2B block,HP1b chromo inh,JMJD2A Tudor inh,PLK1 PBD block,Sfp PPTase inh,G9a block
Cc1ccc2occ(CC(=O)N3CCN(c4cccc(Cl)c4)CC3)c2c1,–,–,–,·,·,–
O=[N+]([O-])c1ccccc1C=NNC(=S)NN=Cc1ccccc1[N+](=O)[O-],·,–,?,–,·,·
CCOc1ccc(N2C(=O)/C(=C/c3ccco3)N(C)C2=S)cc1,–,–,–,–,40µM,10µM
Fc1ccc(C2=NNC(=NCc3ccccc3)SC2)cc1F,?,–,?,27µM,?,?
COc1cccc(Nc2nc3ccc(OC)cc3s2)c1,–,–,–,–,–,?
CCCCC(=O)N(C)c1c(CC)nc2c(OCCC)cccn12,·,·,·,–,·,·
O=C(CN1C(=O)C2(OCCO2)c2ccccc21)c1ccc(Br)cc1,–,–,–,–,–,40µM
O=C(Cn1nc(C(=O)O)c2ccccc2c1=O)c1cc(F)ccc1F,–,–,–[11.4 µM],17µM,–,–
Cc1cccc(-c2ocnc2C(=O)Nc2ccccc2NC(=O)c2ccccn2)c1,–,–,–,–,44.7µM,–
CC(C(=O)Nc1ccc(F)c(F)c1)N1CCN(C)CC1 (stereo not given),22.4µM,35.5µM,3.16µM,–,?,?
Cc1ccc(S(=O)(=O)N2CC(=O)NC(=O)C2)cc1,–,–,–,–,–,–
COc1ccc(NC(=O)CC(c2ccccc2)c2ccco2)cc1 (stereo not given),–,–,–,–,44.7µM,?
CC(C)c1ccccc1NC(=O)C1C2C=CC(C2)C1C(=O)O (stereo not given),–,–,–,–,?,·
CNCCCCOc1ccccc1Cc1ccccc1,–,·,·,·,–,–
CCOc1ccc(N2C(=O)/C(=C/c3ccccc3OCC(=O)OC)N(CC(=O)OC)C2=S)cc1,–,–,–,–,–,?
COC(=O)c1c(Oc2ccc(OC)cc2)nnc(-c2ccccc2)c1-c1ccccc1,–,–,–,·,·,–
Cc1ccc(C(=O)N/N=C/c2nc3ccccc3n2C)cc1,?,–,63µM,–,–,–[12.7 µM]
CCOc1ccc(CN2CCc3nc(N4CCN(c5ccccn5)CC4)ncc3C2)cc1OC,79µM,–,89µM,·,·,?
COc1ccc(C(=O)Nc2nc3n(n2)C(c2ccc(Cl)cc2)C=C(c2ccccc2)N3)cc1OC (stereo not given),28µM,–,56µM,·,·,?
CCSc1ccc2nnc(-c3cccc(F)c3)n2n1,–,–,79.4µM,?,?,3.98µM
Cc1cc(=O)n(Cc2ccco2)c(=S)[nH]1,·,·,·,–,·,·
O=C(O)CCc1ccc(-c2ccc(Br)cc2)n1-c1cccc(O)c1,?,?,?,–,–,45µM
O=C(NCC(c1cccs1)N1CCOCC1)c1ccccc1NS(=O)(=O)c1cc([N+](=O)[O-])ccc1Cl (stereo not given),–,–,–,–,–,45µM
CCN(CC)S(=O)(=O)c1cccc(NC(=O)C(=O)c2c(-c3ccccc3)cc3ccccn23)c1,–,–,–,–,–,–
CC(=O)Nc1ccc2c(c1)nc1n2CCN(C2CCCCC2)C1,?,–,–,–,–,10µM
O=C(NC1CCCCC1)C(c1ccccc1F)N(C(=O)c1csnn1)C1CCCC1 (stereo not given),–,–,–,–,–,–
CCCCn1nnnc1C1(C)CCC(=O)N1Cc1cccnc1 (stereo not given),·,·,·,–,·,·
O=C(/C=C/c1ccccc1)Nc1nnc(-c2ccco2)o1,–,–,–,–,–,–
CCN(CC(=O)NCc1ccc(F)cc1)C(=O)c1ccc2c(c1)OCO2,–,–,–,–,·,–
CCCCNC(=O)CSc1nc2cc3c(cc2c(=O)n1CCCC(=O)NCc1ccc(OC)cc1)OCO3,–,–,–,·,·,–
